Data from the supplement of paper PMC10338343.
± gives the standard deviation.

System: EfPiwi piRISC loaded with L1MC piRNA (26 nt)
Test: pre-steady-state target cleavage rate (min^-1); auxiliary factor: 500 nM Ephydatia muelleri Gtsf1; guide: L1MC piRNA 5'p-UAACUAAAUACUAUGCAAGCUGUAGG; MIWI and MILI are mouse PIWI proteins and EfPiwi is from a freshwater sponge; tags in brackets are library labels; higher = faster piRNA-guided slicing of the target
Protocol: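 Cleave-'n-Seq: a library of target RNAs (target site in constant flanks) at […] was incubated with 1 nM active freshwater sponge Ephydatia fluviatilis Piwi piRISC (synthetic 5'-monophosphorylated piRNA guide) with or without 500 nM EmGtsf1 at 33 °C for 1 min to 16 h. Uncleaved targets were sequenced and the pooled three trials fitted to a burst-and-steady-state model to give the pre-steady-state cleavage rate (min^-1). Sequence is the target site only. Fits with R² ≤ 0 are excluded.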

Row | Sequence | pre-steady-state target cleavage rate
1 | UCCUGGAUGUCCUUGCAUAGUAUUUAGCUUA | 0.0051 ± 0.0028
2 | UCCUGGAUGUCCUUGCAUAGUAUUUAGUUG [g2:g19:cont:t1G] | 0.00478 ± 0.0018
3 | UCCUGGAACUCCUUGCAUAGUAUUUAGAAA | 0.00313 ± 0.0019
4 | UCCUGGAUCACCUUGCAUAGUAUUAAGUUA | 0.00509 ± 0.0039
5 | UCCUCCUACAGCUUGCAUAGUAGUUUAGUUA | 0.0131 ± 0.0052
6 | UCCUGCUUCAGCUUGCAUAGUAUUUUCAAA | 0.00362 ± 0.0023
7 | UCCUGGAAGAGGUUGCAUAGUAUUUAGUUA | 0.00538 ± 0.0032
8 | UCCUCCUACAGCUUGCAUAGUAUUUACUAA | 0.00569 ± 0.003
9 | UCCUCGAACAGCUUGCAUAGUAUUUUCAAA | 0.00321 ± 0.0022
10 | UCCUCCUACAGCUUGCAUACUAUUUACUUA | 0.00621 ± 0.0047
11 | UCCUCCUAGAGCAUGCAUAGUAUUUAGUUA | 0.0163 ± 0.0058
12 | UCCUGCUACACCUAGCAUAGUAUUUAGUUA | 0.0171 ± 0.0054
13 | UCCUGCUACAGCUAUGCAUAGUAUUUAGUUA | 0.012 ± 0.0044
14 | UCCUCCUACUGCUUGCAUAGUAUUUACAAA | 0.0028 ± 0.0021
15 | UCCUGGAUGUGCUUGCAUAGUAUGUUAGUUA | 0.00406 ± 0.0038
16 | UCCUGCUACAGCUUGGAUAGUUUUUAGUUA | 0.0172 ± 0.0039
17 | UCCUGGUACAGCUUGCUUAGUAUUUAGUUA | 0.0165 ± 0.0049
18 | UCCUGGAACAUGCUUGCAUAGUAUUUAGUUA | 0.0178 ± 0.0057
19 | UCCUGGAUCAGCUUGCUUAGUUUUUAGUUA | 0.00518 ± 0.0042
20 | UCCUGCUACAGCUUGGAUAGUAUUUUCAAA | 0.00307 ± 0.0018

Row | Sequence | pre-steady-state target cleavage rate
21 | UCCUCCUACAGCUUCCAUAGUAUUUACAAA | 0.00265 ± 0.0026
22 | UCCUGGAACAGCUUGCAUAGUUUUUAGUAA | 0.00724 ± 0.0029
23 | UCCUGGUACAGCUUGCUUAGUAUUUAGAUA | 0.00305 ± 0.0025
24 | UCCUGCUACAGCUAGCAUAGUUUUUAGUUA | 0.00472 ± 0.0016
25 | UCCUGCUACAGCUUGCAUAUAUUUAGUUA | 0.00528 ± 0.0031
26 | UCCUGGAUGUCCUUGUAUAGUAUUUAGUUA | 0.00424 ± 0.0024
27 | UCCUGGAUCAGCUUCCAUAGUAUUUAGAAA | 0.00474 ± 0.0027
28 | UCCUGGAUCAGCUUGCAUAGUAUUUAGUCA | 0.0102 ± 0.0044
29 | UCCUCCUACUCCUUGCAUAGUAUUUAGUUA | 0.165 ± 0.046
30 | UCCUGGAUCAGCAUGCAUAGUAAUUAGUUA | 0.00437 ± 0.0016
31 | UCCUGGAACAGCUUGCAUAGUAUUUACAAA | 0.00238 ± 0.0019
32 | UCCUGCUACAGGAAGCAUAGUAUUUAGUUA | 0.0127 ± 0.0035
33 | UCCUCCUACAGCUUCCAUAGUAUUUACUUA | 0.00277 ± 0.0024
34 | UCCUGGAUGUCCUUGCAUAGUUUUUAGUUA | 0.00455 ± 0.003
35 | UCCUGGAUGAGCUUGCAAAGUAAUUAGUUA | 0.00431 ± 0.0022
36 | UCCUGGAUGAGCUUUCAUAGUAUUUAGUUA | 0.00433 ± 0.0018
37 | UCCUGGUACAGCUUGGCAUAGUAUUUAGUUA | 0.05 ± 0.016
38 | UCCUGGUACAGCUUGCAUAGUAUUUAGUCUA | 0.00521 ± 0.0031
39 | UCCUGGAUGAGCCUGCAUAGUAUUUAGUUA | 0.032 ± 0.011
40 | UCCUGGAUGAGCUUGCAUAGUAUUUAGUUA [g2:g21:cont:t1A] | 0.0338 ± 0.0087
